Dicer processing: inhibitors of Dicer pre-microRNA processing, primary screen, biochemical, cat-ELCCA, chemiluminescence | cat-ELCCA pre-miR-21 Dicer processing; stronger effect = higher value | z-score at 25 µM | 47,000 tested, 6% active | AID 1347074, 2019; in the data active means z-score above about 3, passing the limit was not always enough;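 further: plate controls were vehicle for no effect and no enzyme for full effect; higher signal means more uncleaved substrate so more Dicer inhibition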
Target sequence (Q9UPY3 whole entry, looked up): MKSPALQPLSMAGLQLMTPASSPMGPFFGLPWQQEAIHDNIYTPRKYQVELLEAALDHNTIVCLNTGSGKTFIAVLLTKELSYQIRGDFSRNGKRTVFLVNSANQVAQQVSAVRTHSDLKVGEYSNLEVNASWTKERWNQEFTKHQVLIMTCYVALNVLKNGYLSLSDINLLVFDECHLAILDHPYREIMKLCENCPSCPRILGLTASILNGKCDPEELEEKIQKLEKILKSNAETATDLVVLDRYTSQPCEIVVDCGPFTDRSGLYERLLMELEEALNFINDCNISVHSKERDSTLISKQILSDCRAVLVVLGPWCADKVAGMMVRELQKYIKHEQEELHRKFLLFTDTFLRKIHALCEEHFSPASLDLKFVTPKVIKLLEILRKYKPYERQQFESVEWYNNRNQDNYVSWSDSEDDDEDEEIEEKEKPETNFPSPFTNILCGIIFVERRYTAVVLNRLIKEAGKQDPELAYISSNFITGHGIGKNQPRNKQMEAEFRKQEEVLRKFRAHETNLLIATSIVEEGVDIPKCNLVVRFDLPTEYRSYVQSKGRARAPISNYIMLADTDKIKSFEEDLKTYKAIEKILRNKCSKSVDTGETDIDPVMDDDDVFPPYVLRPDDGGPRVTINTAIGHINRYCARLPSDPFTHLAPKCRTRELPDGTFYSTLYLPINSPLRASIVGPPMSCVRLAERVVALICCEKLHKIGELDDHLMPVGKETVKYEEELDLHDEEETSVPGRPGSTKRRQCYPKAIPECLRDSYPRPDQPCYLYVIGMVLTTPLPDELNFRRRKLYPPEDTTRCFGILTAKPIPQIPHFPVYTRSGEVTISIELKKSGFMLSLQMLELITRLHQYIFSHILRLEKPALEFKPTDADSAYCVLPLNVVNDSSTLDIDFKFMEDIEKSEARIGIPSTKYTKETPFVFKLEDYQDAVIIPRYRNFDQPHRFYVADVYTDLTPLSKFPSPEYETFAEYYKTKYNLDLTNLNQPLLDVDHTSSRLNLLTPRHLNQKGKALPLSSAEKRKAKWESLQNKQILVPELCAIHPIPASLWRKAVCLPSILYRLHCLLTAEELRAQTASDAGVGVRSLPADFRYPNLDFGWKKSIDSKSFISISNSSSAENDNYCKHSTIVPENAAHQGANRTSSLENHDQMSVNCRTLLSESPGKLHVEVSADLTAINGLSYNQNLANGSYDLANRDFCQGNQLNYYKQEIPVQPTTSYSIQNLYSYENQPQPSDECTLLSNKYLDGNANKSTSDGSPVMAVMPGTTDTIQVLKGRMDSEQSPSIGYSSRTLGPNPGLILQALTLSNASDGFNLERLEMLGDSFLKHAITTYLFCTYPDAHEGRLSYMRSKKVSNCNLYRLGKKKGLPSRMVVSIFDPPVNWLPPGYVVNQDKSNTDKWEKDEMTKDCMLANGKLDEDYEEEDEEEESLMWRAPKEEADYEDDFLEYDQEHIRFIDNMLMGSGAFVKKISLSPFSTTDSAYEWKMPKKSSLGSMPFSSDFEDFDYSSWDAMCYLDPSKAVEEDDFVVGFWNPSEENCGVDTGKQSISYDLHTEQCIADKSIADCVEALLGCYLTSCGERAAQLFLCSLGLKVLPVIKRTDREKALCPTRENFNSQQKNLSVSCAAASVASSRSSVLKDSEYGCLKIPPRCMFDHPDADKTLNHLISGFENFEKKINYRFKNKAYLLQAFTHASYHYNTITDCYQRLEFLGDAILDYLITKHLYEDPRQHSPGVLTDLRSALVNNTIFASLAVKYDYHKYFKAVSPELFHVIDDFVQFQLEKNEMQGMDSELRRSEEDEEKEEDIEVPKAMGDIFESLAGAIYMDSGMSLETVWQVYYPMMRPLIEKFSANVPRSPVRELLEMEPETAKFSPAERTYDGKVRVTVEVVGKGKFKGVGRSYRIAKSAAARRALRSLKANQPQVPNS
* marks the source's active call; other numbers are inactive results. Many of the other results were omitted from the sample, so hits are more common in it than they were.

SMILES | Dicer processing
OCCn1c(-c2ccc(Br)cc2)cn2c3ccccc3nc12 | -0.4
Cc1ccc(S(=O)(=O)CCSc2n[nH]c(=O)n2-c2ccc(OCc3ccccc3)cc2)cc1 | 0.2
O=C1c2ccccc2C(=O)N1CNc1ccc(Oc2ccc(Cl)cc2)cc1 | 5.3
Cc1noc(C)c1-c1nc(CSc2n[nH]c(=O)n2C(C)c2ccccc2)no1 (stereo not given) | 1.1
COCCCNC(=S)NNC(=O)CSCc1c(C)c(C)c(C)c(C)c1C | -0.98
CN(Cc1ccccc1)c1oc(COc2ccc(Cl)cc2)nc1C#N | -2.1
CCOC(=O)c1cnc(NNC(=O)c2ccc(Cl)cc2Cl)nc1C(F)(F)F | 5.8
Cc1ccc2ccc(C(Nc3ccccn3)c3cccc(Cl)c3)c(O)c2n1 (stereo not given) | 16*
CCOc1ccc(OCCSc2nc(C)cc(=O)[nH]2)cc1 | 0.06
Cc1ccc(C2/C(=C(\O)c3ccccc3)C(=O)C(=O)N2CCN2CCOCC2)o1 (stereo not given) | -2.3
CCOc1ccc(N2C(=O)C3C(c4ccc(C)cc4)OC4(C(=O)c5ccccc5C4=O)C3C2=O)cc1 (stereo not given) | 3.4*
O=C1c2cccc3c(N4CCOCC4)ccc(c23)C(=O)N1c1ccccc1 | 0.14
COC(=O)C1=C(C)NC2=C(C(=O)CC(c3ccccc3)C2)C1c1ccc(C)o1 (stereo not given) | 0.45
Cc1nc(-c2ccc3c(c2)OCC3)sc1C(=O)Nc1ccc2c(c1)OCCO2 | -2
CCC(C)Nc1ncnc2sc3c(c12)CCCC3 (stereo not given) | 1.3
CCOC(=O)C1=NNC2C(=O)N(c3ccccc3)C(=O)C12 (stereo not given) | 0.66
Cc1ccc(-c2cn3c4ccccc4nc3n2CCO)cc1 | 1.3
Cc1onc(-c2ccccc2Cl)c1C(=O)OCC(=O)c1ccc(Br)cc1 | 3.9*
Cc1cc(N=CN(C)C)c2ccccc2n1 | -1.7
Cc1ccc(O)c(C2=NN3C(C2)c2cc(Br)ccc2OC3c2cccnc2)c1 (stereo not given) | 5.2
O=C(Nc1ccc(-c2nc3cc(Cl)ccc3o2)cc1)c1ccc([N+](=O)[O-])o1 | 1.2
COc1ccc(-c2nnc(SCc3ccc(Cl)cc3)o2)cc1 | 0.75
Cc1cc(C)nc(Nc2ccccc2O)n1 | 2.5
CCC(C)OC(=O)COc1ccc2c(=O)c(Oc3cc(C)ccc3C)coc2c1 (stereo not given) | 7.7
CC(C)CN1C(=O)C(=O)/C(=C(\O)c2ccc(Cl)cc2)C1c1ccccn1 (stereo not given) | -0.62
SMILES | Dicer processing
Cc1ccc(C2CC(C(F)(F)F)n3nc(C(=O)N4CCN5CCCC5C4)c(Cl)c3N2)cc1 (stereo not given) | -1.7
O=C(c1cnc2cc(-c3ccccc3)nn2c1)c1ccccc1O | -1.5
O=C(OCc1ccccc1)[C@@H](O)c1ccccc1 | 0.31
CCOC(=O)C1C(c2ccc(Br)cc2)C(C(=O)OCC)C(O)(C(F)(F)F)NC1(O)C(F)(F)F (stereo not given) | 1.5
Cc1cc2ncc(-c3ccccc3)nc2cc1C | 5.8*
N#CC(=Nc1ccc(F)cc1)C1=C(O)c2ccccc2C1=O | 0.82
CCOC(=O)Cc1cc(C)[nH]c1C(=O)OCC | 0.19
CCOc1ccc(N(C)S(=O)(=O)c2ccc(Cl)cc2)cc1 | 3.1*
COC(=O)c1scc(S(=O)(=O)Cc2ccco2)c1NN=C(C#N)C#N | 4.8*
COc1ccc2c(c1)c(=O)oc1c(C)c3occ(-c4ccc(F)cc4)c3cc12 | -0.64
COC(=O)C1=C(C)NC2=C(C(=O)CCC2)C1c1ccc(Br)cc1 (stereo not given) | -0.9
NC(=S)Nc1ccc(C2CCCCC2)cc1 | 1
COC(=O)Cc1cc(=O)n2[nH]c(C(F)(F)F)c(-c3ccc(OC)cc3)c2n1 | 1.2
C=C(C)Cc1c(COC)nc(SCC2CC2)[nH]c1=O | 11
Cc1ccc(NC(=O)CC(CC(=O)O)c2ccccc2)nc1 (stereo not given) | 3.7*
CCOC(=O)C(=NNc1cccc([N+](=O)[O-])c1)C(=O)OCC | -0.04
Cc1ccc(S(=O)(=O)NC(C)c2ccccc2)cc1 (stereo not given) | 3
Cc1ccc(NS(=O)(=O)c2cc(Cl)c(Cl)cc2Cl)c(N)c1 | 8.3*
O=C(O)CC(Sc1nc2sc3c(c2c(=O)[nH]1)CCCC3)C(=O)O (stereo not given) | -0.14
CCCSc1ccc2nc(NC(=O)CSc3nc(SC)ns3)[nH]c2c1 | 1.8
CC(C)Cc1ccc(C(C)C(=O)NNC(=O)c2ccccc2C(F)(F)F)cc1 (stereo not given) | 1.5
CN(C)C(=S)SCc1ccc(C(=O)Oc2c(Cl)cccc2Cl)cc1 | 0.48
COC(=O)C(C)Sc1ncnc2c1sc1nc(N3CCOCC3)c3c(c12)CCCC3 (stereo not given) | 1.7
COc1ccccc1N1CCN(CN2C(=O)C(=O)c3cc(Br)ccc32)CC1 | -2.3
Cc1ccc(F)cc1S(=O)(=O)Nc1ccc2c(c1)OCC1CCCN21 (stereo not given) | 6.5*
SMILES | Dicer processing
COc1cccc(C2Nc3cccc4cccc(c34)N2)c1O | 0.69
CCOC(=O)c1c[nH]c2ccc(C(F)(F)F)cc2c1=O | -0.83
O=C(NCc1ccccc1)C1CCC(C(=O)NCc2ccccc2)N1 (stereo not given) | -0.39
CCOc1ccc(C2CC(=O)Nc3nc(N)[nH]c(=O)c32)cc1 (stereo not given) | 2.1
O=C(CSc1nc2sc3c(c2c(=O)[nH]1)CCCC3)NCCN1CCOCC1 | 3.9*
Cc1ccc(-c2oc3ccccc3c(=O)c2O)cc1 | 3.2*
S=C(N/N=C/c1[nH]ncc1Br)Nc1ccccc1 | 4.2*
Brc1cccc(-c2nc3ccccc3[nH]2)c1 | 2.3
CCOC(=O)C1=C(C)NC2=C(C(=O)CC(c3ccccc3)C2)C1c1cccc(Br)c1 (stereo not given) | 5.4*
CSc1ccc(-c2ncnn2-c2cccc(Cl)c2C)cc1 | 1.6
O=C1CC(c2nc3ccccc3n2Cc2ccccc2Cl)CN1c1ccccc1 (stereo not given) | 4*
O=c1[nH]c2ccc(OC(F)(F)F)cc2c(O)c1-c1ccccc1 | -0.8
Cc1ccc(S(=O)(=O)N/N=C/c2ccccc2Cl)cc1 | -0.53
Cc1ccc(-c2cc(Cc3cccs3)c(=O)[nH]n2)cc1 | 16
COc1ccc2[nH]c(=O)c(-c3noc(-c4ccccc4Br)n3)cc2c1 | -0.24
CCOC(=O)c1cc2c(C(F)(F)F)nn(C)c2s1 | -0.3
Cc1ccsc1CNC(=O)Nc1ccc(OCc2ccccc2)cc1 | 2.7
COc1cc(CN2CCN(Cc3ccc(OC)cc3OC)CC2)cc(OC)c1 | 0.79
Cc1cc(C)n2c(SCC(=O)O)nnc2n1 | -0.62
CC(C)(C)NC(=O)Cn1nnc(-c2ccc3c(c2)OCO3)n1 | 1.4
CCn1c[n+](CC(O)COc2ccccc2OC)c2ccccc21 (stereo not given) | 7.7*
c1ccc(-c2nc3nc4ccccc4n3[nH]2)cc1 | -0.68
CCOc1ccc(C(Nc2cc(C)ccn2)c2ccc3cccnc3c2O)cc1OC (stereo not given) | 5.2*
Nc1cccc(-c2nnc(-c3cccc(N)c3)o2)c1 | 1.2
Cn1c(=O)n(CC(=O)O)c(=O)c2c1nc1n2CCCN1c1cccc(Cl)c1 | 1.5
SMILES | Dicer processing
CCCS(=O)(=O)c1csc(C(=O)OC)c1-n1cccc1 | -0.28
O=c1[nH]c2ccccc2c(O)c1-c1ccccc1 | 0.27
Cc1cc(NC(=O)CC(C)(C)CC(=O)O)n(C)n1 | -0.79
O=[N+]([O-])c1ccc(OCc2ccccc2)cc1/C=C\N1CCCC1 | 3*
COc1ccc2nc(NC(=O)Nc3ccc(Cl)cc3)sc2c1 | 2.7
COc1ccc(-c2c(C(F)(F)F)oc3cc(O)cc(O)c3c2=O)cc1 | 5.3*
